Reference: PubChem BioAssay (Tox21)
Values joined by “and” are separate entries in the source; they are usually repeats but may differ in a detail not shown here. Identical values can stand only once. Inconclusive results are not listed. Entries that show only a call come without a potency. A structure can be active in one record and inactive in another. Active and inactive are the calls of the source. Unless noted, calls come from the whole dose curve; as a rule, active = well fitted curve in the direction sought with a large enough effect in the repeat runs; inconclusive = weak or mixed curves; inactive = no such curve, though single readings can be large; an effect the other way counts as inactive or inconclusive.

What was measured:
[1] = qHTS assay to test for compound auto fluorescence at 535 nm (green) in HEK293 cells (AID 720680)
[2] = qHTS assay to test for compound auto fluorescence at 460 nm (blue) in HEK293 cell free culture (AID 720681)
Procedure, shortened: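 Test compounds were pinned into cell-free culture medium (DMEM with 10% FBS) and fluorescence was read directly at Ex/Em 405/460 nm. Signals were expressed as fluorescence equivalents of triamterene, with DMSO vehicle as control.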

[3] = qHTS assay to test for compound auto fluorescence at 535 nm (green) in HEK293 cell free culture (AID 720682)
Procedure, shortened: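 Cell-free medium (DMEM, 10% FBS) receives compound or DMSO by pintool. Plate read directly at Ex 485/Em 535 nm. Signal converted to fluorescein equivalency.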

[4] = qHTS assay to test for compound auto fluorescence at 590 nm (red) in HepG2 cell free culture (AID 720684)
Procedure, shortened: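 Measured in medium alone (MEM containing 10% FBS) following pintool addition of compound; emission at 590 nm with 540 nm excitation, referenced to Rose Bengal sodium.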

[5] = qHTS assay to test for compound auto fluorescence at 460 nm (blue) in HepG2 cell free culture (AID 720685)
Procedure, shortened: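 Compound (23 nL) or DMSO pinned into cell-free MEM with 10% FBS; blue fluorescence read at 405/460 nm excitation/emission, expressed as auto-fluorescence equivalency to triamterene.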

[6] = qHTS assay to test for compound auto fluorescence at 535 nm (green) in HepG2 cell free culture (AID 720686)
[7] = qHTS assay to test for compound auto fluorescence at 460 nm (blue) in HepG2 cells (AID 720687)
Procedure, shortened: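 Cells (2,000/well in MEM with 10% FBS) attached overnight at 37 C, then were exposed to compound or DMSO for 1 hr at 37 C, 5% CO2. Fluorescence read at Ex/Em 405/460 nm, expressed as triamterene-equivalent signal.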

[8] = molecular target: Glucocorticoid receptor (Homo sapiens) (UniProt P04150); experiment: qHTS assay to identify small molecule agonists of the glucocorticoid receptor (GR) signaling pathway (AID 720691; active = well fitted activation curve with a large enough effect in the signal ratio in the repeat runs, not every such curve was filed as active; the % refers to the signal ratio)
Procedure, shortened: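 qHTS in GR-bla HeLa cells: 4 h settling at 37 C/5% CO2, 18 h compound incubation at 37 C, 2 h LiveBLAzer B/G FRET substrate at room temperature, fluorescence intensity measured.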

[9] = molecular target: Glucocorticoid receptor (Homo sapiens) (UniProt P04150); experiment: qHTS assay to identify small molecule antagonists of the glucocorticoid receptor (GR) signaling pathway (AID 720692; active = well fitted inhibition curve with a large enough effect in the signal ratio in the repeat runs, not every such curve was filed as active; the % refers to the signal ratio)
Procedure, shortened: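 Inhibition of glucocorticoid signalling is measured in HeLa cells with a GRE-controlled beta-lactamase reporter; cells are co-treated with compound and 5 nM dexamethasone (final) for 18 h before FRET substrate readout.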

[10] = qHTS assay to identify small molecule antagonists of the glucocorticoid receptor (GR) signaling pathway - cell viability counter screen (AID 720693); note: nearly all actives have a fitted effect of over 55% in size
[11] = qHTS assay for identifying genotoxic compounds that show differential cytotoxicity against isogenic chicken DT40 cell lines with known DNA damage response pathways - wild type cell line (AID 743012); note: nearly all actives have a fitted effect of over 60% in size; note: potency is the fitted concentration of half-maximal effect
Procedure, shortened: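 First, wild type DT40 cells were plated at 300 per well and equilibrated about 0.5 h at 37 C/5% CO2. Next, compounds in DMSO were added and exposure lasted 40 h. Finally, CellTiter-Glo was added for 30 min at room temperature and luminescence recorded.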

[12] = qHTS assay for identifying genotoxic compounds that show differential cytotoxicity against isogenic chicken DT40 cell lines with known DNA damage response pathways - Rev3 mutant cell line (AID 743014); note: nearly all actives have a fitted effect of over 55% in size; note: potency is the fitted concentration of half-maximal effect
[13] = qHTS assay for identifying genotoxic compounds that show differential cytotoxicity against isogenic chicken DT40 cell lines with known DNA damage response pathways - Rad54/Ku70 mutant cell line (AID 743015); note: nearly all actives have a fitted effect of over 60% in size; note: potency is the fitted concentration of half-maximal effect
[14] = qHTS assay to identify small molecule antagonists of the androgen receptor (AR) signaling pathway - cell viability counter screen (AID 743033; note: nearly all actives have a fitted effect of over 45% in size; note: potency is the fitted concentration of half-maximal effect)
[15] = qHTS assay to identify small molecule antagonists of the androgen receptor (AR) signaling pathway using the MDA cell line - cell viability counter screen (AID 743041; note: nearly all actives have a fitted effect of over 45% in size; note: potency is the fitted concentration of half-maximal effect)
Procedure, shortened: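 Viability counter screen run alongside the AR antagonist reporter: cells seeded 5 h before compound, R1881 added, 16 h incubation at 37C without CO2, fluorescent CellTiter-Fluor signal quantified.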

[16] = molecular target: Androgen receptor (Homo sapiens) (UniProt P10275); experiment: qHTS assay to identify small molecule antagonists of the androgen receptor (AR) signaling pathway (AID 743035; active = well fitted inhibition curve with a large enough effect in the signal ratio in the repeat runs, not every such curve was filed as active; the % refers to the signal ratio)
Procedure, shortened: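 Beta-lactamase FRET read (2 h RT incubation with LiveBLAzer B/G) following 16 h of compound plus R1881 treatment of AR-UAS-bla HEK293 cells, which had been pre-incubated 4 h at 37C.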

[17] = molecular target: Androgen receptor (Homo sapiens) (UniProt P10275); experiment: qHTS assay to identify small molecule agonists of the androgen receptor (AR) signaling pathway (AID 743036; active = well fitted activation curve with a large enough effect in the signal ratio in the repeat runs, with a control signal flat, not every such curve was filed as active; the % refers to the signal ratio)
Procedure, shortened: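 AR-bla HEK293 cells, 2,000/well; 4 h preincubation 37C/5% CO2; compound (DMSO) 16 h at 37C; LiveBLAzer B/G FRET substrate 2 h RT; fluorescence intensity read-out.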

[18] = molecular target: Androgen receptor (Homo sapiens) (UniProt P10275); experiment: qHTS assay to identify small molecule agonists of the androgen receptor (AR) signaling pathway using the MDA cell line (AID 743040; note: nearly all actives have a fitted effect of over 20% in size); details: MDA-kb2 AR-luc cells, MMTV luciferase, 16 h; at 70.3 µM (top of the series); stronger effect = higher value
Procedure, shortened: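 Luminescence from ONE-Glo, read after 30 min at room temperature, reflects MMTV-driven luciferase in MDA-kb2 cells (AR- and GR-responsive). Treatment lasted 16 h at 37C, 0% CO2.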

[19] = molecular target: Androgen receptor (Homo sapiens) (UniProt P10275); experiment: qHTS assay to identify small molecule antagonists of the androgen receptor (AR) signaling pathway using the MDA cell line (AID 743042; note: nearly all actives have a fitted effect of over 55% in size)
Procedure, shortened: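 MDA-kb2 cells (human breast carcinoma, stably carrying an MMTV-luciferase reporter responsive to AR and GR) were plated at 3,000 cells/well and preincubated 5 hr at 37C, then given compound plus R1881 agonist for 16 h. ONE-Glo luminescence was read.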

Glucocorticoid receptor (Homo sapiens), sequence (P04150 whole entry, looked up): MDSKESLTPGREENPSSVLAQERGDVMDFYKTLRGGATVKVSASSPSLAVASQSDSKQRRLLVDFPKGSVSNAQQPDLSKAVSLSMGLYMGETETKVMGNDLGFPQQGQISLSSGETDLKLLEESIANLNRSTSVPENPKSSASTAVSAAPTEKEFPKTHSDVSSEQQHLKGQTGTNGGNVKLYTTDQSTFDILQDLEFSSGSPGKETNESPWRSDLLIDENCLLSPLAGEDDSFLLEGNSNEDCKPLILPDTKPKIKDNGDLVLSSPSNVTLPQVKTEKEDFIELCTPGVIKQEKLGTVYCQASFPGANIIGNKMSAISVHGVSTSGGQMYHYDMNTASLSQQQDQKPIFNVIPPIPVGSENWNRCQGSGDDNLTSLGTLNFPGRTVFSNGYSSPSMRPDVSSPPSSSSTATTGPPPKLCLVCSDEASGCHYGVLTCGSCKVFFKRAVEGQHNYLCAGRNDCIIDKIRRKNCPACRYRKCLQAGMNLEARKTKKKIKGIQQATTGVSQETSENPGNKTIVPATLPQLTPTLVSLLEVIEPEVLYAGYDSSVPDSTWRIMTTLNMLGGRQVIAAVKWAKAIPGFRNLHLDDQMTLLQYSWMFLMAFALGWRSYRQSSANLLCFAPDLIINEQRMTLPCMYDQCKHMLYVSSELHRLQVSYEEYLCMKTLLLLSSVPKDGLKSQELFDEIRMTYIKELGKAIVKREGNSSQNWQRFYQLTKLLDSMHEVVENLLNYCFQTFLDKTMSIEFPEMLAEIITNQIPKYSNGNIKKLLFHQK
Androgen receptor (Homo sapiens), sequence (P10275 whole entry, looked up): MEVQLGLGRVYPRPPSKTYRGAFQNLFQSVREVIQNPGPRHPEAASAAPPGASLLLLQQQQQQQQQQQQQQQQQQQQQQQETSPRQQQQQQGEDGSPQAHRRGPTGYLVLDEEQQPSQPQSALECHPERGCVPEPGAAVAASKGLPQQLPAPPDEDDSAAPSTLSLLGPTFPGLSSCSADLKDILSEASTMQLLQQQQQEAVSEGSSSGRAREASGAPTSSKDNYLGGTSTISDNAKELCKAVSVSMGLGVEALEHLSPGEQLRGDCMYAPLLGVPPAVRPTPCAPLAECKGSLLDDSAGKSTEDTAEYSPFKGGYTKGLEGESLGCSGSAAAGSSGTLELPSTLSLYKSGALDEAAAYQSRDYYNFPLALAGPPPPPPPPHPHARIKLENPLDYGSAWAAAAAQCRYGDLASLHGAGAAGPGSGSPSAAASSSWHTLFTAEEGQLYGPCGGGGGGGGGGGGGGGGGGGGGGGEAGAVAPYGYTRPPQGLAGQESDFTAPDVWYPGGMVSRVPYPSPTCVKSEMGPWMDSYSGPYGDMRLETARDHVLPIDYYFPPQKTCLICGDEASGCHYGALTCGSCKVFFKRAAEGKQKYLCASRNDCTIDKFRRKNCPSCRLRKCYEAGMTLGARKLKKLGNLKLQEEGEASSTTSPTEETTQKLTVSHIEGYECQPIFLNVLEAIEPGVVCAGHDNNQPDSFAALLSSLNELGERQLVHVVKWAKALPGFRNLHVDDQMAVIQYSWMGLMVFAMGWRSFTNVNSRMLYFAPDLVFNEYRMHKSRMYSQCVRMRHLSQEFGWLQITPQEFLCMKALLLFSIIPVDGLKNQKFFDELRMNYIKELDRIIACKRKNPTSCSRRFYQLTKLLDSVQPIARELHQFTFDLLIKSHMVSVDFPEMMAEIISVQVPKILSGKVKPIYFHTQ

SMILES | outcome [1] | Potency [2] | outcome [3] | outcome [4] | Potency [5] | outcome [6] | Potency [7] | outcome [8] | Potency [9] | Potency [10] | Potency [11] | Potency [12] | Potency [13] | Potency [14] | Potency [15] | Potency [16] | Potency [17] | activity change [18] | Potency [19]
CN1Cc2c(N)cccc2C(c2ccccc2)C1 (configuration not stated) | inactive | inactive | inactive | inactive | inactive | inactive | inactive | inactive | inactive | inactive | inactive | inactive and 61.1 µM (active) | inactive and 54.5 µM (active) | inactive | inactive |  |  |  | 
Nc1cccc(N)n1 | inactive | inactive | inactive | inactive | inactive | inactive |  | inactive |  | inactive | inactive | inactive | inactive | inactive | inactive |  |  |  | 
CCCCCNCCCCC | inactive | inactive | inactive | inactive | inactive | inactive | inactive |  |  | inactive | inactive | inactive | inactive | inactive | inactive |  |  |  | 
Cc1cccc(C)c1[N+](=O)[O-] | inactive | inactive | inactive | inactive | inactive | inactive | inactive | inactive |  | inactive | inactive | inactive | inactive | inactive | inactive |  |  |  | 
CC/C=C(\C(=O)N[C@@H]1C(=O)N2C(C(=O)OCOC(=O)C(C)(C)C)=C(COC(N)=O)CS[C@H]12)c1csc(N)n1 | inactive | inactive | inactive | inactive | inactive | inactive | inactive | inactive | inactive | inactive | inactive | inactive | inactive | inactive | inactive |  |  |  | 
CCCCCCCC(=O)O | inactive | inactive | inactive | inactive | inactive | inactive | inactive | inactive | inactive | inactive | inactive | inactive | inactive | inactive | inactive |  |  |  | 
O=Cc1ccc(CO)o1 | inactive | inactive | inactive | inactive | inactive | inactive | inactive | inactive | inactive | inactive | inactive | inactive | inactive | inactive | inactive |  |  |  | 
Brc1ccc(Oc2ccc(Br)cc2)cc1 | inactive | inactive | inactive | inactive | inactive | inactive | inactive | inactive | inactive | inactive | inactive | inactive | inactive | inactive | inactive |  |  |  | 
NC(=O)c1ncn([C@@H]2O[C@H](CO)[C@@H](O)[C@H]2O)n1 | inactive | inactive | inactive | inactive | inactive | inactive | inactive | inactive | inactive | inactive | 668 nM (active) and 5.12 µM (active) | 750 nM (active) and 1.62 µM (active) | 1.68 µM (active) and 4.07 µM (active) | inactive | inactive |  |  |  | 
c1cnc2c(c1)ccc1cccnc12 | inactive | inactive | inactive | inactive | inactive | inactive | inactive |  |  | inactive | 3.09 µM (active) and 1.54 µM (active) and 3.86 µM (active) | 1.38 µM (active) and 1.22 µM (active) and 2.43 µM (active) | 1.38 µM (active) and 686 nM (active) and 1.54 µM (active) | 4.9 µM (active) | 49 µM (active) and 30.6 µM (active) |  |  |  | 
OCC(O)CS (configuration not stated) | inactive | inactive | inactive | inactive | inactive | inactive | inactive | inactive | inactive | inactive | inactive | inactive | inactive | inactive | inactive | inactive | inactive | 0.512% (inactive) | inactive
O=C(O)Cc1c[nH]c2ccccc12 | inactive | inactive | inactive | inactive | inactive | inactive | inactive | inactive | inactive | inactive | inactive | inactive | inactive | inactive | inactive |  |  |  | 
